About 83,000 compounds went through this panel and 20% of them were active in at least one assay; those are over-represented in the sample as a whole.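 Values shown are percent growth following 48 h exposure of cells in 96-well plates to a single concentration of compound; below 10 was considered active.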 A number with no mark means an inactive call. Activity calls are given as the source filed them.
Experiments:
Experiment in all cases: NCI-60 one-dose screen, 48 h (100 = growth as untreated, 0 = no growth, -100 = all killed)
Conditions in all cases: 10 µM unless noted
SK-MEL-2 melanoma = test system: SK-MEL-2 melanoma
EKVX NSCLC = test system: EKVX NSCLC
SN12C renal = test system: SN12C renal
UO-31 renal = test system: UO-31 renal
TK-10 renal = test system: TK-10 renal
ACHN renal = test system: ACHN renal
CAKI-1 renal = test system: CAKI-1 renal
A498 renal = test system: A498 renal
CCRF-CEM leukemia = test system: CCRF-CEM leukemia

SMILES	growth (SK-MEL-2 melanoma)	growth (EKVX NSCLC)	growth (SN12C renal)	growth (UO-31 renal)	growth (TK-10 renal)	growth (ACHN renal)	growth (CAKI-1 renal)	growth (A498 renal)	growth (CCRF-CEM leukemia)
COc1cccc(-c2nn(-c3ccccc3)cc2-c2ccnc(NCCCNC(=O)c3cccc(C(F)(F)F)c3)c2)c1	33.4%	48.9%	45.5%	10.9%	26.9%	31.7%	51.4%	43.6%	21.5%
Cc1cc(NCCCCNc2ccnc3cc(Cl)ccc23)nc(Nc2ccc(C(=O)N3CCCCC3)cc2)n1	-63.1% (active)	41.1%	29.6%	33.5%	-49.2% (active)	-4.47% (active)	79.5%	53.4%	-20% (active)
C[n+]1cc2c3c(ccc2c2ccc4cc5c(cc4c21)OCO5)OCO3	-77.4% (active)	-74% (active)	-53.4% (active)	-94.6% (active)	-95.4% (active)	-92.2% (active)	-29.9% (active)	-64.1% (active)	11.8%
c1c[nH]c(CNC2CCCCC2)c1	115%	108%	107%	89.8%	120%	98.1%	96.1%	91.3%	96.6%
CC(CCc1ccc(Cl)c(Cl)c1)NCc1ccc(C(C)(C)C)cc1 (stereo not given)	105%	102%	91.9%	78.6%	78.4%	92.7%	85.9%	90.8%	77.2%
COc1cccc(C(=O)NCCNc2cc(-c3cn(-c4ccccc4)nc3-c3cccc(OC)c3)ccn2)c1	57.2%	69%	74.4%	39.9%	80.4%	69.8%	69.2%	59%	25.6%
CC(C)(C)C(CCc1ccc(Cl)cc1)N1CCN(C2CCCCC2)CC1 (stereo not given)	72.9%	70.1%	45.7%	32.6%	96.2%	51.3%	35.8%	78%	25.9%
COc1cccc(-c2nn(-c3ccccc3)cc2-c2ccnc(NCCCNC(=O)c3ccccc3)c2)c1	63.6%	55.8%	67.2%	39.3%	60.7%	69%	67.3%	59.4%	27.7%
CC(=O)C(C)Cc1cc2c(cc1C)C(C)(C)CCC2(C)C (stereo not given)	94.8%	94.4%	103%	101%	100%	104%	97.6%	108%	121%
COc1ccc2cc(-c3cc(OC)c(OC)c(OC)c3)c(=O)oc2c1	62.3%	54.1%	92.7%	87.7%	85.8%	90.1%	79.3%	53%	74.6%
C=C1C(=O)O[C@H]2[C@H]1CC/C(CNC(=O)/C=C/c1ccc(Cl)cc1Cl)=C\CC[C@@]1(C)O[C@@H]21	-13.8% (active)	-35.8% (active)	-43.4% (active)	-90.2% (active)	-88.8% (active)	-79.9% (active)	-31.2% (active)	-3.46% (active)	-30.7% (active)
O=[N+]([O-])c1ccc(Sc2cccc[n+]2[O-])c2nonc12	92.9%	98.2%	93.6%	49.1%	133%	95.4%	102%	113%	-18.8% (active)
COc1ccc2nc(NNC(=O)c3cnccn3)c3cccn3c2c1	46.1%	2.79% (active)	8.52% (active)	-17% (active)	30.7%	-22.8% (active)	4.46% (active)	-11.5% (active)	1.48% (active)
Cc1cc(NCc2cc(Nc3ccnc4cc(Cl)ccc34)ccc2F)nc(N2CCN(c3ccccc3)CC2)n1	84.5%	64.8%	49.9%	36.1%	88.7%	69.2%	72.3%	14.1%	-7.8% (active)
S=C(Cc1ccc2c(c1)CCCC2)N1CCOCC1	87.1%	97.5%	101%	92.2%	106%	101%	102%	101%	119%

Reference: PubChem BioAssay (NCI)
